# Source: publication PMC11062922 (Nature Chemical Biology, 2023)
# Like-named read-outs stand apart in the source and are kept apart here.
# Tests used:
# Set-up in all cases: species or system human, MV4-11 + K-562 + COLO205 + SK-N-BE2 + OVCAR-8
# DHCR24 = conditions: read-out: apparent Kd; compound concentrations: 100 nM and 1000 nM (sheet 'Samples'), CATDS: 0.15237648069571999; n = 1
# NQO1 = conditions: read-out: apparent Kd; compound concentrations: 100 nM and 1000 nM (sheet 'Samples'), CATDS: 0.149856517044136; n = 1
# PLK1 = conditions: read-out: apparent Kd; compound concentrations: 100 nM and 1000 nM (sheet 'Samples'), CATDS: 0.13672731586716499; n = 1
# RIPK2 = conditions: read-out: apparent Kd, compound concentrations: 100 nM and 1000 nM (sheet 'Samples'), n = 1
# RIPK3 = conditions: read-out: apparent Kd, compound concentrations: 100 nM and 1000 nM (sheet 'Samples'), n = 1
# TP53RK = conditions: read-out: apparent Kd; compound concentrations: 100 nM and 1000 nM (sheet 'Samples'), CATDS: 0.13630649736476699; n = 1
# DJA1 = test system: T1, DJA1; conditions: read-out: apparent Kd, compound concentrations: 100 nM and 1000 nM (sheet 'Samples'), n = 1
# T1 construct: gene DNAJA1
# DYNC1LI1 = conditions: read-out: apparent Kd; compound concentrations: 100 nM and 1000 nM (sheet 'Samples'), CATDS: 9.8378875134037994E-2; n = 1
# GSK3A = conditions: read-out: apparent Kd; compound concentrations: 100 nM and 1000 nM (sheet 'Samples'), CATDS: 0.15388620061227101; n = 1
# GSK3B = conditions: read-out: apparent Kd; compound concentrations: 100 nM and 1000 nM (sheet 'Samples'), CATDS: 0.158803622599584; n = 1
# MYLK3 = conditions: read-out: apparent Kd; compound concentrations: 100 nM and 1000 nM (sheet 'Samples'), CATDS: 9.6792260241437694E-2; n = 1
# PIK3CD = conditions: read-out: apparent Kd, compound concentrations: 100 nM and 1000 nM (sheet 'Samples'), n = 1
# PRKCD = conditions: read-out: apparent Kd; compound concentrations: 100 nM and 1000 nM (sheet 'Samples'), CATDS: 9.5557824797396607E-2; n = 1
# PRKCQ = conditions: read-out: apparent Kd; compound concentrations: 100 nM and 1000 nM (sheet 'Samples'), CATDS: 0.104256233520078; n = 1
# EGFR = conditions: read-out: apparent Kd, compound concentrations: 100 nM and 1000 nM (sheet 'Samples'), n = 1
# PIK3C3 = conditions: read-out: apparent Kd; compound concentrations: 100 nM and 1000 nM (sheet 'Samples'), CATDS: 0.180657848529719; n = 1
# PIK3CA = conditions: read-out: apparent Kd, compound concentrations: 100 nM and 1000 nM (sheet 'Samples'), n = 1
# STK16 = conditions: read-out: apparent Kd; compound concentrations: 100 nM and 1000 nM (sheet 'Samples'), CATDS: 0.16232458546683101; n = 1
# STK4 = conditions: read-out: apparent Kd; compound concentrations: 100 nM and 1000 nM (sheet 'Samples'), CATDS: 0.1689879657386; n = 1
# PDXK = conditions: read-out: apparent Kd; compound concentrations: 100 nM and 1000 nM (sheet 'Samples'), CATDS: 0.488762713371233; n = 1
# DYRK1A = conditions: read-out: apparent Kd; compound concentrations:100 nM and 1000 nM (sheet 'Samples'); n = 1
# PRKD1 = conditions: read-out: apparent Kd; compound concentrations:100 nM and 1000 nM (sheet 'Samples'); n = 1
# EPHA1 = conditions: read-out: apparent Kd, compound concentrations: 100 nM and 1000 nM (sheet 'Samples'), n = 1
# EPHA2 = conditions: read-out: apparent Kd; compound concentrations: 100 nM and 1000 nM (sheet 'Samples'), CATDS: 6.7925989209778895E-2; n = 1
# EPHA4 = conditions: read-out: apparent Kd; compound concentrations: 100 nM and 1000 nM (sheet 'Samples'), CATDS: 7.2128070641764394E-2; n = 1
# EPHA5 = conditions: read-out: apparent Kd; compound concentrations: 100 nM and 1000 nM (sheet 'Samples'), CATDS: 6.7106289127757499E-2; n = 1
# EPHA7 = conditions: read-out: apparent Kd; compound concentrations: 100 nM and 1000 nM (sheet 'Samples'), CATDS: 5.7157289588894301E-2; n = 1
# EPHB2 = conditions: read-out: apparent Kd; compound concentrations: 100 nM and 1000 nM (sheet 'Samples'), CATDS: 6.4850076698592204E-2; n = 1
# EPHB4 = conditions: read-out: apparent Kd, compound concentrations: 100 nM and 1000 nM (sheet 'Samples'), n = 1
# FLT4 = conditions: read-out: apparent Kd; compound concentrations: 100 nM and 1000 nM (sheet 'Samples'), CATDS: 5.9092612801250499E-2; n = 1
# MAPK14 = conditions: read-out: apparent Kd; compound concentrations: 100 nM and 1000 nM (sheet 'Samples'), CATDS: 5.8794914903048702E-2; n = 1
# MAPKAPK2 = conditions: read-out: apparent Kd, compound concentrations: 100 nM and 1000 nM (sheet 'Samples'), n = 1
# NNT = conditions: read-out: apparent Kd; compound concentrations: 100 nM and 1000 nM (sheet 'Samples'), CATDS: 5.7006998713096203E-2; n = 1
# RET = conditions: read-out: apparent Kd; compound concentrations: 100 nM and 1000 nM (sheet 'Samples'), CATDS: 0.20598352545457299; n = 1
# MAP3K12 = conditions: read-out: apparent Kd; compound concentrations: 100 nM and 1000 nM (sheet 'Samples'), CATDS: 0.23080963599757501; n = 1
# GAK = conditions: read-out: apparent Kd; compound concentrations: 100 nM and 1000 nM (sheet 'Samples'), CATDS: 7.6130935509039099E-2; n = 1
# PIK3CG = conditions: read-out: apparent Kd; compound concentrations: 100 nM and 1000 nM (sheet 'Samples'), CATDS: 8.4802846120227496E-2; n = 1
smiles,measurement,setting,value
CC(C)(C)S(=O)(=O)c1ccc2nccc(Nc3n[nH]c4ccc(F)cc34)c2c1 [GSK583],potency estimated from few doses,DHCR24,1410 nM
same,potency estimated from few doses,NQO1,1480 nM
same,potency estimated from few doses,PLK1,1910 nM
same,potency estimated from few doses,RIPK2; CATDS: 0.97549436112996002,4.2 nM
same,potency estimated from few doses,RIPK3; CATDS: 0.14106558052959201,1750 nM
same,potency estimated from few doses,TP53RK,1930 nM
Cn1cc(C2=C(c3cn(C)c4ccc(N)cc34)C(=O)NC2=O)c2ccccc21 [RO0317365-000],potency estimated from few doses,DJA1; CATDS: 0.11913722870337901,1120 nM
same,potency estimated from few doses,DYNC1LI1,1880 nM
same,potency estimated from few doses,GSK3A,637 nM
same,potency estimated from few doses,GSK3B,598 nM
same,potency estimated from few doses,MYLK3,1970 nM
same,potency estimated from few doses,PIK3CD; CATDS: 0.44284718560289399,113 nM
same,potency estimated from few doses,PRKCD,2060 nM
same,potency estimated from few doses,PRKCQ,1580 nM
Fc1cccc(COc2ccc(Nc3ncnc4sc(-c5ccc[nH]5)cc34)cc2Cl)c1 [GW707818B],potency estimated from few doses,EGFR; CATDS: 1,1030 nM
COc1ccc(NC(=O)c2ccoc2)cc1-c1ccc(C(=O)NCC2CC2)cc1 [GW810437X],potency estimated from few doses,DJA1; CATDS: 0.17319621372560801,1720 nM
same,potency estimated from few doses,PIK3C3,1530 nM
same,potency estimated from few doses,PIK3CA; CATDS: 0.62004014167069399,147 nM
same,potency estimated from few doses,STK16,2060 nM
same,potency estimated from few doses,STK4,1830 nM
CCCc1ccc(S(=O)(=O)NC2CCN(c3ccnc(Nc4ccc(F)cc4)n3)C2)cc1 (stereo not drawn) [GSK1379715A],potency estimated from few doses,DJA1; CATDS: 0.51176616573637201,1220 nM
same,potency estimated from few doses,PDXK,1340 nM
O=c1[nH]cc(-c2ccc(N3CCOCC3)cc2)c2sc(-c3cn[nH]c3)cc12 [GSK2276055A],potency estimated from few doses,DYRK1A,810 nM
same,potency estimated from few doses,PRKD1,936 nM
COc1cc2ncnc(Nc3cccc(Cl)c3F)c2cc1O[C@H]1CC[C@H]([C@@H]2NCCNC2=O)CC1 [BI00133844],potency estimated from few doses,EGFR; CATDS: 0.60963151876595101,15.4 nM
same,potency estimated from few doses,EPHA1; CATDS: 0.101565778514596,403 nM
same,potency estimated from few doses,EPHA2,1060 nM
same,potency estimated from few doses,EPHA4,898 nM
same,potency estimated from few doses,EPHA5,1090 nM
same,potency estimated from few doses,EPHA7,1800 nM
same,potency estimated from few doses,EPHB2,1200 nM
same,potency estimated from few doses,EPHB4; CATDS: 0.111344717085302,332 nM
same,potency estimated from few doses,FLT4,1600 nM
same,potency estimated from few doses,MAPK14,1630 nM
same,potency estimated from few doses,MAPKAPK2; CATDS: 6.3284106262713205E-2,1290 nM
same,potency estimated from few doses,NNT,1810 nM
same,potency estimated from few doses,RET,99 nM
Cl.Fc1ccccc1COc1ccc(Nc2ncnc3ccc(-c4nnc(C(F)(F)F)o4)cc23)cc1Cl [GW424170A],potency estimated from few doses,EGFR; CATDS: 0.318491462582081,448 nM
same,potency estimated from few doses,MAP3K12,1290 nM
same,potency estimated from few doses,PIK3CD; CATDS: 0.65461148719951301,104 nM
O=C(O[C@H]1CN[C@H](C#Cc2cc3ncnc(Nc4ccc(OCc5cccc(F)c5)c(Cl)c4)c3s2)C1)N1CCOCC1 [GW869810X],potency estimated from few doses,EGFR; CATDS: 1,72.2 nM
COc1cc2ncnc(Nc3ccc(F)c(Cl)c3)c2cc1O[C@H]1CC[C@H](N)CC1 [BIBW3133BS],potency estimated from few doses,EGFR; CATDS: 0.31081219561231099,48.6 nM
same,potency estimated from few doses,EPHA1; CATDS: 8.4373240562764601E-2,670 nM
same,potency estimated from few doses,EPHB4; CATDS: 9.3319537671251104E-2,508 nM
same,potency estimated from few doses,GAK,922 nM
same,potency estimated from few doses,MAPKAPK2; CATDS: 6.9663188807488702E-2,1270 nM
same,potency estimated from few doses,PIK3CA; CATDS: 0.12114887477335,273 nM
same,potency estimated from few doses,PIK3CD; CATDS: 0.31843258690153697,46.8 nM
same,potency estimated from few doses,PIK3CG,660 nM
same,potency estimated from few doses,RIPK2; CATDS: 8.6500761240037902E-2,624 nM
same,potency estimated from few doses,RIPK3; CATDS: 8.3491494498952795E-2,691 nM
